# In PubChem BioAssay AID1053118 (Broad Institute, 2014):
# Measured potencies and affinities stand elsewhere. A number with no mark means an inactive call.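 How the source made its calls: active means fitted half-maximal concentration for ATP signal loss at most twice the top valid dose; inconclusive means flat curve between -70 and -30%, or an invalid fit; inactive means flat within ±30%, wrong direction, or potency past limit.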
# Assay: HepG2 cell cytotoxicity, dose response, cytotoxicity control, cherry-picks, set 5 (AID 1053118);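 further: 0% = neutral control wells and -100% = mitoxantrone positive control wells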
# Details: HepG2 viability, ATP luminescence, 72 h; series mostly up to 26 µM; activity change, negative = cytotoxicity: at the top concentration
row,SMILES,"activity change, negative = cytotoxicity"
1,C[C@@H]1CN([C@@H](C)CO)C(=O)c2cc(NC(=O)C3CCCCC3)ccc2O[C@H]1CN(C)Cc1ccc(-c2ccccc2)cc1,-0.237%
2,C[C@H](CO)N1C[C@H](C)[C@H](CN(C)Cc2ccccc2)Oc2ncc(-c3ccccc3)cc2C1=O,-12.3%
3,Cc1c(NC(=O)c2ccc3nsnc3c2)cccc1[N+](=O)[O-],8.97%
4,N#C[C@@H]1[C@H](c2ccccc2C2=CCCCC2)[C@H](CO)N1S(=O)(=O)c1ccccc1,-7.49%
5,C[C@@H]1CN([C@H](C)CO)C(=O)c2cc(NC(=O)C3CCCCC3)ccc2O[C@H]1CN(C)Cc1ccc(-c2ccccc2)cc1,-4.55%
6,CC(C)(C)[S@@](=O)N1Cc2cc(C(=O)NCc3ccccc3F)nc(-c3cccc(-c4cncnc4)c3)c2[C@H]1CCO,4.18%
7,CCc1nc2c(OCCc3cccc(OC)c3)cccn2c1N(C)C(=O)c1ccc(C)cc1,-1.29%
8,Cc1oc2ccc(O)cc2c1C(=O)c1ccc(Br)cc1,-3.97%
9,C[C@H](O)C#Cc1ccc2c(c1)O[C@H](CN(C)C)[C@@H](C)CN([C@@H](C)CO)S2(=O)=O,1.62%
10,CN1CCN(C(=O)c2cccc(-c3cnc4cnc(-c5ccccc5Oc5ccccc5)cn34)c2)CC1,15% [at 8 µM]
11,Cc1cccc(N2CCN(S(=O)(=O)c3cn(C)cn3)CC2)c1C,27.8%
12,CCOc1ccccc1NC(=O)c1c(NC(=O)CCC(=O)O)sc2c1CCCCC2,-28.2%
13,C[C@@H]1CN([C@@H](C)CO)C(=O)c2cccc(NC(=O)Nc3ccc(C(F)(F)F)cc3)c2O[C@H]1CN(C)C(=O)Nc1cccc2ccccc12,-23.2%
14,O=C(NCc1ccccc1)c1ccc(-c2cn[nH]c2)c2ccoc12,42.2%
15,CC(C)CNC(=O)c1coc(=O)c(Br)c1,6.5%
16,CN(C)C(=O)c1ccc(-c2ccc3c(c2)[C@H]2[C@H](CCN2C(=O)c2ccc(F)cc2)[C@@H](CO)N3C)cc1,-48.7% [at 23.5 µM]
17,CC(C)(C)[S@](=O)N1Cc2cc(C(=O)NCc3ccccc3F)nc(-c3cccc(-c4cncnc4)c3)c2[C@@H]1CCO,5.05%
18,CCCCOc1ccc(C(C)NC(=O)C2CCCN(S(=O)(=O)CCC)C2)cc1 (stereo not given),-28.5%

row,SMILES,"activity change, negative = cytotoxicity"
1,Cc1ccc(NC(=O)COC(=O)c2cc(Cl)ccc2[N+](=O)[O-])c(C)c1,-3.95%
2,O=C(Nc1ccccc1F)N1C[C@H]2[C@@H](c3ccccc31)[C@@H](CO)N2C(=O)C1CC1,-10.7%
3,C[C@H]1CN([C@@H](C)CO)C(=O)c2cc(NC(=O)C3CCCCC3)ccc2O[C@H]1CN(C)Cc1ccc(-c2ccccc2)cc1,-19.6%
4,N#Cc1ccc(-c2ccc3c(c2)[C@H]2[C@H](CCN2S(=O)(=O)c2cccc(F)c2)[C@H](CO)N3)cc1,-12.5%
5,C[C@@H]1CN([C@H](C)CO)C(=O)c2cc(-c3ccccc3)cnc2O[C@@H]1CN(C)C(=O)c1cccc(F)c1,-6.46%
6,Cn1cnc(S(=O)(=O)N2CCN(c3ccccc3)CC2)c1,-33.2%
7,Nc1nc(-c2cc3c(cc2Cl)OCCO3)cs1,-13.3%
8,C[C@H]1CN([C@@H](C)CO)C(=O)c2cc(-c3ccccc3)cnc2O[C@@H]1CN(C)Cc1ccccc1,-15.4%
9,CO[C@H]1CN(C)C(=O)c2cc(NC(C)=O)ccc2OC[C@@H](C)N(C(=O)CN2CCOCC2)C[C@H]1C,-10.4%
10,COC(=O)C[C@@H]1CC[C@H]2[C@@H](COc3ccc(NC(=O)Cc4cccs4)cc3C(=O)N2C)O1,-10.2% [at 23.5 µM]
11,COCC(=O)Nc1ccc2c(c1)C(=O)N(C)[C@@H]1CC[C@@H](CC(=O)NCc3ccccc3Cl)O[C@@H]1CO2,7.54% [at 23.5 µM]
12,Cc1ccccc1S(=O)(=O)N1CC[C@H]2[C@H](CO)Nc3ccc(-c4ccc(C#N)cc4)cc3[C@H]21,-3.85%
13,O=C(Nc1ccccc1F)N1C[C@@H]2[C@H](c3ccccc31)[C@@H](CO)N2C(=O)C1CC1,-14.9%
14,C[C@@H](O)C#Cc1ccc2c(c1)O[C@@H](CN(C)C)[C@@H](C)CN([C@@H](C)CO)S2(=O)=O,-17.3%
15,COC(=O)C[C@H]1CC[C@H]2[C@@H](COc3ccc(NC(=O)Cc4cccs4)cc3C(=O)N2C)O1,7.86%
16,COc1cccc(S(=O)(=O)N2CC[C@@H]3[C@H]2c2cc(-c4ccc(C#N)cc4)ccc2N[C@@H]3CO)c1,-12.4% [at 23.5 µM]
17,CN(C)c1ccc(-c2ccnc3c2CC(C)(C(=O)NCC2CC2)O3)cc1 (stereo not given),-10.6%
